# MCF10A rereplic – induces DNA re-replication in MCF 10a normal breast cells; Potency, µM (doses to about 46.1 µM), for inactives: at the highest dose activity, positive = re-replication, most hits filed as activators; MCF 10A DNA re-replication, Hoechst nuclear intensity, 48 h; hit rate 2.9% among 350,000; AID 624296; note: % of control where 0% means no effect; nearly all actives have a fitted effect of over 50% in size
# Gal4-VP16 FLuc – Gal4-VP16 reporter inhibition counter-screen; Drosophila S2 Gal4-VP16 UAS-luciferase, luminescence, 20 h; Potency, µM (doses to about 53.6 µM), without a hit: at the top dose activity, negative = inhibition, usual class: inhibitors; hit rate 3.5% among 310,000; AID 2546;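 note: Gal4-VP16 expression switched on by copper sulfate through the metallothionein promoter; % is set by controls: 0 for no effect and ±100 for the full control effect; nearly all actives have a fitted effect of over 50% in size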
# KB-3-1 tox – kills parental KB-3-1 adenocarcinoma cells. KB-3-1 viability, CellTiter-Glo ATP luminescence, 72 h. Potency, µM (highest dose often 46.1 µM), actives largely listed as cytotoxic. hit rate 1.4% among 400,000. AID 1347075; note: % is set by controls: 0 for no effect and ±100 for the full control effect; nearly all actives have a fitted effect of over 60% in size
#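 KB-3-1 cells, DMEM (no phenol red) + 10% FBS; compound by pin transfer, 72 h, 37 °C. Readout: CellTiter-Glo luminescence after 10 min. Data normalized, curve-fitted.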
# RORg inh – inhibitors of mouse ROR gamma transcriptional activity; P51450; Drosophila S2 Gal4-RORgamma UAS-luciferase reporter, 20 h; Potency, µM (series often up to 53.6 µM), for the others: at the top dose activity change, negative = inhibition, most hits filed as inhibitors; hit rate 5.4% among 310,000; AID 2551; note: % is set by controls: 0 for no effect and ±100 for the full control effect; nearly all actives have a fitted effect of over 60% in size
# Target sequence (P51450 whole entry, looked up, the tested form may be a part): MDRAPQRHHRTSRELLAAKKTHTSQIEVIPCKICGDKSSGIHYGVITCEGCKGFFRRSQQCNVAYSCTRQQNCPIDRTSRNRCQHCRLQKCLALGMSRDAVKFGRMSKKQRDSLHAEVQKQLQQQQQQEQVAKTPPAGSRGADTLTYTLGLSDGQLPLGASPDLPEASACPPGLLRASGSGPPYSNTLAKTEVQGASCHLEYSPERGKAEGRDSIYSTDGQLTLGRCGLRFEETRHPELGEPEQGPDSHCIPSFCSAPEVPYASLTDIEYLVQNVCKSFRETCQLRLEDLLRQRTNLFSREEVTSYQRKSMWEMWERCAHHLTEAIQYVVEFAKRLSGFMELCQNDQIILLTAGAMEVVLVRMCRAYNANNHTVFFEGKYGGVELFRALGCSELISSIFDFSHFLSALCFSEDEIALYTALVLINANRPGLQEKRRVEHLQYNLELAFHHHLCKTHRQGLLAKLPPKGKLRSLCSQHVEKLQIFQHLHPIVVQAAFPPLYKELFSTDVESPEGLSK
#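 Luminescence from a UAS-regulated Photinus luciferase reporter in stably transfected Drosophila Schneider cells is measured; decreased signal marks ROR gamma inhibition. Fusion expression is induced by 700 uM copper sulfate for 20 hr.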
# KB-V1 cytotox – KB-V1 MDR subline cytotoxicity; Potency, µM (highest dose often 46.1 µM), actives largely listed as cytotoxic; KB-V1 MDR cells viability, CellTiter-Glo, 72 h; hit rate 3.4% among 400,000; note: % is set by controls: 0 for no effect and ±100 for the full control effect; nearly all actives have a fitted effect of over 60% in size
#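 KB-V1, DMEM (no phenol red) + 10% FBS; cpd pin-transferred, titration series; 72 h, 37 degrees C; CellTiter-Glo, luminescence. Data normalized, curve-fit.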
# SW480 rerep – induces DNA re-replication in SW480 colon adenocarcinoma cells. Potency, µM (top dose mostly 46.1 µM), for inactives: top-dose re-replication activation, hits mostly activators. AID 624297. hit rate 1.8% among 340,000. SW480 DNA re-replication, Hoechst DNA content imaging, 48 h; note: % of control where 0% means no effect; nearly all actives have a fitted effect of over 55% in size
#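 250 cells/well; 23 nL cpd via pin tool; 48 hr, 37 C, 5% CO2; Hoechst 40 min; imager read of total nuclear intensity, ex 405/em 500-530 nm.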
# * = called active by the depositor; i = inactive; ? = inconclusive; / = no result shown; [ ] = dose if it differs, or a comment. Hits are enriched below; roughly 10% of the tested compounds scored in any of these assays. Calls come from the whole dose curve; as a rule, active = well fitted curve in the direction sought with a large enough effect; inconclusive = small, poorly fitted or top-dose-only effect, or another doubt; inactive = no such curve, though single readings can be large; an effect the other way counts as inactive or inconclusive. Potency is the fitted concentration of half-maximal effect.
SMILES,MCF10A rereplic,Gal4-VP16 FLuc,KB-3-1 tox,RORg inh,KB-V1 cytotox,SW480 rerep
CCc1cc2c(CN(C)Cc3ccccc3F)cc(=O)oc2cc1O,18µM*,-26%,?,-2%,12µM*,?
Cc1cccc(N2C(=O)C=CC2=O)c1,21µM*,/,i,/,i,?
Nc1ccc(S(=O)(=O)NCc2ccccc2)cc1,3%,-1%,/,23%,/,-4%
CN(CC(=O)Nc1ccc(F)cc1)CC(=O)N1CCCC1,-6%,/,i,/,i,-2%
COc1ccccc1NC(=O)Cn1c(=O)c(CNc2ccc(C)cc2)cc2cc3c(cc21)OCCO3,/,/,i,/,i,/
CN(C)CCNc1nccc(N2CCN(C)CC2)n1,/,/,?,/,i,/
COc1ccc(OCCCC(=O)Nc2ccc3c(c2)OCCO3)cc1,21µM*,-8%,i,-9%,?,27%
COc1ccc(CN(C(=O)c2ccccc2F)C2CCS(=O)(=O)C2)cc1 (stereo not given),/,/,i,/,i,/
CCCCn1cnc2c(oc3nc4c(cc32)CCCC4)c1=O,-6%,?,i,10µM*,i,?
CCCCC(=O)N1C/C=C\C(c2ccc(OC)cc2)N(Cc2ccc(F)cc2)C(=O)[C@H]1Cc1ccccc1 (stereo not given in full),?,?,?,?,i,3.7µM*
CCC(NC(=S)NC1CCCCC1)c1ccccc1 (stereo not given),/,7.1µM*,/,3.2µM*,/,/
CCCN(CCC)CCCNC(=O)c1cc2c(=O)n(CC)c3ccccc3c2s1,?,4%,23µM*,-21%,?,?
Cc1cc(Cl)ccc1NC(=S)NCCc1ccc(Cl)cc1,4%,5µM*,?,6.3µM*,i,?
O=C(Nc1ccccc1F)c1csc([C@@H]2C[C@H](O)[C@@H](CO)O2)n1,/,/,i,/,i,/
CCOC(=O)c1c(NC(=O)CSc2nnc(C)s2)sc2c1CCC(C)C2 (stereo not given),?,-2%,i,?,10µM*,1%
O=C(Nc1nc(-c2ccccc2)cs1)c1ccc(=O)[nH]c1,16%,3%,?,?,18µM*,-8%
Cc1ccc(NC(=O)CN(C)C(=O)Cc2c[nH]c3ccccc23)cc1,11%,/,i,/,18µM*,-7%
O=S1(=O)C[C@H](N2CC[C@@H](O)C2)[C@@H](COCc2ccccc2)N1,/,/,i,/,i,/
O=C(CN1CCN(c2ncc(C(F)(F)F)cc2Cl)CC1)N1CCN(c2ncc(C(F)(F)F)cc2Cl)CC1,?,-11%,?,-1%,i,?
COC(=O)N1CCC2(CCN(C(=O)Nc3ccc(OC)cc3)CC2)CC1,/,-5%,/,15%,/,/
COc1ccc(OC)c2c1sc(=NC(=O)C(C)C)n2C,11%,20µM*,i,0%,i,-12%
CC(=O)c1ccc(-c2ccc([C@H]3[C@H]4C=CC[C@@H](C)[C@@H]4C(=O)N3Cc3ccccc3)c(F)c2)cc1,?,-10%,?,?,21µM*,-17%[9.22 µM]
COc1ccc2[nH]cc(CCNC(=O)c3cnn(-c4ccccc4Cl)c3C3CCN(C(=O)OC(C)(C)C)CC3)c2c1,/,/,i,/,?,/
O=C(C[N+]12CN3CN(CN(C3)C1)C2)c1ccc(I)cc1,/,/,i,/,i,/
CCOc1ccc(/C(C)=N/NC(=O)C(OC)c2ccccc2)cc1 (stereo not given),14%,-9%,?,-19%,?,-2%
SMILES,MCF10A rereplic,Gal4-VP16 FLuc,KB-3-1 tox,RORg inh,KB-V1 cytotox,SW480 rerep
Nc1ccc(C(=O)OCC(=O)N2CCc3ccccc3C2)cc1[N+](=O)[O-],?,-11%,i,6%,i,?
CCn1c(-c2ccc3ncccc3c2)n[nH]c1=S,0%,?,i,11µM*,i,-26%
Cc1ccc(S(=O)(=O)c2c(N)n(-c3ccccc3)c3nc4ccccc4nc23)cc1,?,-27%,i,16%,?,-3%
COc1ccc(NC(=O)c2ccco2)cc1NC(=O)C(C)(C)Oc1ccc(Cl)cc1,/,/,i,/,i,/
Cn1nc(C(=O)NC2CCCN(Cc3ccccc3F)C2)c2ccccc2c1=O (stereo not given),6%,-17%,i,-15%,?,-22%
CN1C(=O)C2(c3ccccc31)N(c1cccc(C(F)(F)F)c1)C(=O)CS2(=O)=O (stereo not given),/,/,i,/,?,/
COc1cccc(-n2c(SCC(=O)N3CCc4ccccc43)nc3c([nH]c4ccccc43)c2=O)c1,/,/,i,/,?,/
NC(=S)n1[nH]c(-c2ccccc2)c(N=Nc2ccccc2C(=O)N2CCOCC2)c1=O,-5%,-14%,i,2µM*,i,-132%
CC(C)(C)c1ccc(C(=O)N/C(N)=N/c2nc3ccccc3o2)cc1,1%,0%,i,1%,i,-6%
COc1ccc(-n2c(-c3ccccc3)c[n+]3c2CCC3)cc1,0%,?,4.1µM*,?,i,2%
COc1ccc(CC(=O)N2N=C(C)CC2(O)c2cccnc2)cc1OC (stereo not given),3%,?,i,11µM*,?,-2%
CCCCC1C(=O)CC[C@H]2[C@@H]1CC(=O)[C@@H]2C/C=C\CCCC(=O)O (stereo not given in full),64%,-27%,i,-25%,i,1.8µM*
Oc1ccccc1N1CCN(c2nc(-c3cccs3)nc3ccccc23)CC1,1%,-6%,i,-14%,i,-8%
COC(=O)N1CCC[C@@]2(CCN(c3ccccn3)C2)C1,/,-4%,/,-6%,/,/
Cc1cn2c(=O)cc(COc3cccc(NC(=O)c4ccccc4C)c3)nc2s1,/,/,i,/,i,/
Cc1cn(C)c(CC(=O)NCc2cccc(Cl)c2)c1C(=O)O,/,/,i,/,?,/
CCOC(=O)c1c(C)[nH]c(C(=O)N/N=C/c2ccc(OC)c(OC)c2)c1C,14%,-7%,?,-34%,i,?
COc1ccc2nc(NC(=O)c3ccccc3C(=O)O)sc2c1,16%,-9%,i,-4%,i,25%
CC(/C=C/c1ccc(O)cc1)=NNc1ccccc1,23µM*,/,i,/,i,?
CCOc1ccc(C(c2c(NC(=O)c3ccco3)sc(C)c2C)N2CCOCC2)cc1 (stereo not given),21µM*,/,?,/,i,-38%
COCCOC(=O)c1[nH]c2c(c1C)C(=O)CC(c1cc(OC)ccc1OC)C2 (stereo not given),?,-5%,8.2µM*,-18%,?,13µM*
CCn1nc(NC(=O)c2cccnc2)c2cc3cccc(C)c3nc21,7.1µM*,5%,i,1%,i,?
C#CCN1C(=O)C(O)(CC(=O)c2ccc(OC)c(OC)c2)c2ccccc21 (stereo not given),?,-2%,?,17%,18µM*,?
Cc1ccc(CN2CCN(CCCn3cnc4c(OCc5ccccc5)ncnc43)CC2)cc1,-8%,/,i,/,i,?

# Bioassay records from PubChem.
